Source: PubChem BioAssay
Activity calls are given as the source filed them.

Tests used:
[1] = molecular target: Albumin (Bos taurus) (UniProt P02769); assay: bovine serum albumin binders on microarray, profiling panel, artefact control for SMM control protein annotation, biochemical, small-molecule microarray, Alexa647 label, 635/667 nm fluorescence (AID 1118); details: BSA-A647 binding, fluorescence 635 nm, higher = more signal;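 further: score merges 667 nm emission intensity and signal-to-noise per printed compound spot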
[2] = small-molecule microarray binders of probe aXIP, primary screen, biochemical, NeuroSMM set, 635/667 nm fluorescence (AID 1119); details: higher = more signal, called active from +8 up or from −8 down;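 further: probe is the protein aXip251-270 applied at 1 µg/mL to compound-printed slides; binding of probe to printed compounds measured as 667 nm fluorescence plus signal to noise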
[3] = small-molecule binders of probe aNOTCH3, primary screen, biochemical, small-molecule microarray, 635/667 nm fluorescence (AID 1120); details: higher = more signal;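 further: probe is a biotin-tagged antibody raised against NOTCH3 rather than NOTCH3 protein; score merges spot fluorescence near 667 nm with spot signal to noise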
[4] = small-molecule binders of probe aNOTCH2, primary screen, biochemical, small-molecule microarray, 635/667 nm fluorescence (AID 1121); details: higher = more signal;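 further: score merges feature fluorescence read at 667 nm with its signal to noise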
[5] = molecular target: Carbonic anhydrase 2 (Homo sapiens) (UniProt P00918); assay: CAII small-molecule binders, profiling panel, biochemical, small-molecule microarray, Alexa647-labelled CAII (AID 1122); details: CAII-A647 binding fluorescence, higher = more signal
[6] = COS7 lysate on small-molecule microarray, probe aHis, 635 nm (AID 1123); details: COS7 cell lysate, fluorescence, higher = more signal;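 further: z-score combines 667nm fluorescence intensity with signal-to-noise per printed compound spot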
[7] = compound binding in COS7 lysate, probe aLAP1, primary screen, cell lysate, small-molecule microarray (AID 1124); details: probe aLAP1, fluorescence, higher = more signal;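 further: lysate comes from COS7 cells expressing LAP1 and is applied at 0.3 µg/mL; score merges spot fluorescence near 667 nm with signal-to-noise over triplicate slides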
[8] = tested on: Sam68 (KHDRBS1); assay: Sam68 small-molecule binders, primary screen, biochemical, small-molecule microarray, 635 nm fluorescence (AID 1125); details: small-molecule microarray binding, higher = more signal;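 further: score merges 667 nm channel intensity with signal to noise over triplicate slides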
[9] = tested on: Chordin-like protein 2 (CHRDL2); assay: CHRDL2 small-molecule binders, primary screen, biochemical, small-molecule microarray, 635 nm fluorescence (AID 1126); details: small-molecule microarray binding, fluorescence 635 nm; higher = more signal;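 further: printed compound slides probed with Chrdl2 protein at 4 µg/mL for 1 h at 4 C; score merges 667 nm emission intensity with signal to noise over three replicate slides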
[10] = molecular target: Concanavalin-A (Canavalia ensiformis) (UniProt P02866); assay: ConA small-molecule binders, primary screen, artefact control for SMM control protein annotation, biochemical, small-molecule microarray, Alexa647 label, 635 nm (AID 1127); details: ConA-A647 binding fluorescence, higher = more signal;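 further: z combines 667 nm emission intensity with signal-to-noise across three replicate slides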
[11] = anti-His antibody binders, primary screen, artefact control for SMM control protein annotation, biochemical, small-molecule microarray, 635 nm fluorescence (AID 1128); details: anti-His Alexa647 antibody binding, higher = more signal;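 further: score merges feature fluorescence with signal-to-noise for each printed compound spot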
[12] = tested on: Human papillomavirus type 1a E7 protein (residues 1-88); assay: HPV1a E7 small-molecule binders, primary screen, biochemical, small-molecule microarray, residues 1-88, 635 nm (AID 1129); details: small-molecule microarray binding, fluorescence 635 nm; higher = more signal
[13] = molecular target: Focal adhesion kinase 1 (Homo sapiens) (UniProt Q05397); assay: small-molecule microarray binders of FAK, primary screen, biochemical, 635/667 nm fluorescence, BSA, DTT (AID 1130); details: PTK2 binding, 635 nm fluorescence, higher = more signal;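 further: composite of spot emission at 667 nm and signal to noise over triplicate slides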
[14] = tested on: Fibrinogen (Alexa647-labelled); assay: fibrinogen binders on compound microarrays, profiling panel, artefact control for SMM control-protein annotation, biochemical, small-molecule microarray, 635/667 nm fluorescence (AID 1131); details: fibrinogen-A647 binding fluorescence, higher = more signal;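 further: z-score merges 667 nm fluorescence with per-spot signal-to-noise over triplicate slides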
[15] = molecular target: Follistatin (Homo sapiens) (UniProt P19883); assay: follistatin binders on small-molecule microarrays, primary screen, biochemical, small-molecule microarray, 635/667 nm fluorescence (AID 1132); details: FST binding, 635 nm fluorescence, higher = more signal
[16] = molecular target: Fibroblast growth factor 2 (Homo sapiens) (UniProt P09038); assay: FGF2 binders on small-molecule microarrays, primary screen, biochemical, small-molecule microarray, 635/667 nm fluorescence (AID 1133); details: small-molecule microarray binding, FGF2, fluorescence 635/667; higher = more signal
[17] = mitochondrial membrane potential change in A549 cells, profiling panel, cell-based, JC-1 fluorescence, basal, 24 h, 100 nL (AID 1138); details: higher = more signal;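 further: A549 lung adenocarcinoma cells under basal conditions with no added stimulus; test concentration not given here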
[18] = tested on: Lefty1; assay: Lefty1 binders on small-molecule microarrays, primary screen, biochemical, small-molecule microarray, 635/667 nm fluorescence (AID 1139); details: small-molecule microarray binding, fluorescence 635/667; higher = more signal
[19] = tested on: wheat germ agglutinin (Triticum aestivum), Alexa647-labelled; assay: wheat germ agglutinin binders on compound microarrays, profiling panel, artefact control for SMM control-protein annotation, biochemical, small-molecule microarray, 635/667 nm fluorescence (AID 1140); details: WGA-A647 binding, 635 nm fluorescence, higher = more signal;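 further: score merges 667 nm feature emission with signal to noise over triplicate slides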
[20] = molecular target: Luciferin 4-monooxygenase (Photinus pyralis) (UniProt P08659); assay: firefly luciferase enzyme inhibitors, primary screen, biochemical, luminescence, purified enzyme, 2006 set (AID 1141); details: SteadyGlo luminescence, 30 min, higher = more signal, called active from +8 up or from −8 down;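 further: cell-free assay with purified firefly luciferase at 100 ng per well in PBS; test concentration not given here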
Chain of Luciferin 4-monooxygenase (Photinus pyralis) (P08659 whole entry, looked up): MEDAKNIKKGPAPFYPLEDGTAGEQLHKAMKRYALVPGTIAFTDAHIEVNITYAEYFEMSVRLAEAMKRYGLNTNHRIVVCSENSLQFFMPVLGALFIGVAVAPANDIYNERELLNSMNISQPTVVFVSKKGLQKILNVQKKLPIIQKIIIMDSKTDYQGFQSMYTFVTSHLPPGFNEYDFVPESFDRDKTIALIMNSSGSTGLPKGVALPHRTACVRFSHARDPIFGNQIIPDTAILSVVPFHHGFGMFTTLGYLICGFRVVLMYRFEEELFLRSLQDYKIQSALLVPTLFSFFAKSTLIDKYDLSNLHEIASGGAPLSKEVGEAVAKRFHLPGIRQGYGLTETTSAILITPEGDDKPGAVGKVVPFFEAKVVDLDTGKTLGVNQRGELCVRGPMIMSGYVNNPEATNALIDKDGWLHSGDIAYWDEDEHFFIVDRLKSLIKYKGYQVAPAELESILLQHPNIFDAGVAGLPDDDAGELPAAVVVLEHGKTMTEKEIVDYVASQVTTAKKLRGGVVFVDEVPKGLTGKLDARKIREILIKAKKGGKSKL

Chain of Albumin (Bos taurus) (P02769 whole entry, looked up): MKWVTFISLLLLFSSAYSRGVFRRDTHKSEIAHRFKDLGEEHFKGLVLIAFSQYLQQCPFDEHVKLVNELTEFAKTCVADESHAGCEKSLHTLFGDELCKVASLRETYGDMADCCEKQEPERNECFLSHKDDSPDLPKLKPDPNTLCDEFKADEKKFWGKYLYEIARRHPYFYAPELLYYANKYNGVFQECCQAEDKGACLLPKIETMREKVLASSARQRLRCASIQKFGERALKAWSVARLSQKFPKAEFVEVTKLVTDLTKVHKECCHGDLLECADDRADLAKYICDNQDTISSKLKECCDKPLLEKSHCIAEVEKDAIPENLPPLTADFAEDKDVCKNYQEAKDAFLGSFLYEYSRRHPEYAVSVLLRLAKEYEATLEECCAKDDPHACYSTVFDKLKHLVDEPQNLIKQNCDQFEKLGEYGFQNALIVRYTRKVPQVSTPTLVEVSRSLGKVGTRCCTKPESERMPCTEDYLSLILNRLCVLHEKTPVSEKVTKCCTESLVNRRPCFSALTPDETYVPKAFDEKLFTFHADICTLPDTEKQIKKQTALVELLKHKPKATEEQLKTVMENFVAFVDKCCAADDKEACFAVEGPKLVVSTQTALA
Chain of Fibroblast growth factor 2 (Homo sapiens) (P09038 whole entry, looked up): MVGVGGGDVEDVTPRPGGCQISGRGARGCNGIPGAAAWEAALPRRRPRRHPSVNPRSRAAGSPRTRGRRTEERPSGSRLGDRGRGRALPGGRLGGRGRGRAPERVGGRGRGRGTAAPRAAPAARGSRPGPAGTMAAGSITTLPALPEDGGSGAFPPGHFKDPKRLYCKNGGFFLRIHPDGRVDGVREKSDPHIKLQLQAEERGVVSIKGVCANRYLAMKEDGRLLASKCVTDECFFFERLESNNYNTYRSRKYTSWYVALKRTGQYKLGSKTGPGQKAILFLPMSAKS
Chain of Concanavalin-A (Canavalia ensiformis) (P02866 whole entry, looked up): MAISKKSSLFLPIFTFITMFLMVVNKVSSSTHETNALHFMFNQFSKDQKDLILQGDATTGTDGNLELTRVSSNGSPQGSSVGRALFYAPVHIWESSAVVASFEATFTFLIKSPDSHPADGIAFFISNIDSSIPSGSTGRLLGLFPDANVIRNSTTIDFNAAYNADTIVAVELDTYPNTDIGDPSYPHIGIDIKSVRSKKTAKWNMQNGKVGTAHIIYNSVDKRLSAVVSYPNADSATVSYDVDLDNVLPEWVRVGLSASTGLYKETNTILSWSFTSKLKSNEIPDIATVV
Chain of Follistatin (Homo sapiens) (P19883 whole entry, looked up): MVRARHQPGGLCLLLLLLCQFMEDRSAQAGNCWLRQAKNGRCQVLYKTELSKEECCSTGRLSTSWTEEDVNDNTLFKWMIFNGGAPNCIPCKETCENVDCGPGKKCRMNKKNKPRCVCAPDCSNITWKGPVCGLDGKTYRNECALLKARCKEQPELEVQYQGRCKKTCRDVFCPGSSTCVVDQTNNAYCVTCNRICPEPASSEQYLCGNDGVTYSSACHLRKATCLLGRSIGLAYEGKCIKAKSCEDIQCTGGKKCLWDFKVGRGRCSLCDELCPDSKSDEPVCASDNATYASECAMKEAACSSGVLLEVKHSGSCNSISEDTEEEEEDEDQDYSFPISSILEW
Chain of Focal adhesion kinase 1 (Homo sapiens) (Q05397 whole entry, looked up): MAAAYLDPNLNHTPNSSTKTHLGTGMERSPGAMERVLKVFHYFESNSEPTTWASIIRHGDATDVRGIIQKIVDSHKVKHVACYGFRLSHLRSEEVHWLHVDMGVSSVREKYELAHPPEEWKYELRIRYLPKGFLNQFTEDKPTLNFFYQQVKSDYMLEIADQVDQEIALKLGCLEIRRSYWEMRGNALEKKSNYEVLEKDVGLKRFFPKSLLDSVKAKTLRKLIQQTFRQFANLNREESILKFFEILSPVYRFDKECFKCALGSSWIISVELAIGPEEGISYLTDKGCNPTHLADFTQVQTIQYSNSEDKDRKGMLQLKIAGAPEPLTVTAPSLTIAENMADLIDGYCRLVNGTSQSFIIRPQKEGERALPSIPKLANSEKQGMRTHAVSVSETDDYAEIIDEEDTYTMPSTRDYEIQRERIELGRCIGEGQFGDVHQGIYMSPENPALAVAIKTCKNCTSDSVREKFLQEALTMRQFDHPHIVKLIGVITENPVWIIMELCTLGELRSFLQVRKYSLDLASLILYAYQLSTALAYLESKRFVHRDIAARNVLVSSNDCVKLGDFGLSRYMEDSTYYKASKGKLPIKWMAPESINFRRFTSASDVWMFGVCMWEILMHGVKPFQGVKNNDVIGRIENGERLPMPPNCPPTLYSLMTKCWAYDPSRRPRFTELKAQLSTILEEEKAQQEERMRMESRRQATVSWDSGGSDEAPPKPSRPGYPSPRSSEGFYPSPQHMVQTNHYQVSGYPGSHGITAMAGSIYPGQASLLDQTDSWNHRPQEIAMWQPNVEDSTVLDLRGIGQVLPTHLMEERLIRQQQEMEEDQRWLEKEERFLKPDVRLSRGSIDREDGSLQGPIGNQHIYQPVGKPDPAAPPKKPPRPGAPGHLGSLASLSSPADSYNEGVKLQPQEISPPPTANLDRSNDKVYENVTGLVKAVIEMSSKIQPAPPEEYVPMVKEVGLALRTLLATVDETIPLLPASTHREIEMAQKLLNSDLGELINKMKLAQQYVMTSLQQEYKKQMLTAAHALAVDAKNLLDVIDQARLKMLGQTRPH

SMILES	composite z-score [1]	composite Z-score [2]	composite z-score [3]	composite z-score [4]	composite z-score [5]	composite z-score [6]	composite z-score [7]	composite z-score [8]	composite z-score [9]	composite z-score [10]	composite z-score [11]	composite z-score [12]	composite z-score [13]	composite z-score [14]	composite z-score [15]	composite z-score [16]	z-score [17]	composite z-score [18]	composite z-score [19]	z-score [20]
CCOC(=O)C1=C[C@@H](c2ccccc2)N(S(=O)(=O)c2ccc(C)cc2)[C@H]1c1ccc(F)cc1	0.823	-0.263 (inactive)	0.0836	0.111	0.283	1.57	0.284	1.16	-0.0043	1.12	0.986	1.14	1.23	0.995	1.06	0.47	0.994	0.207	1.08	1.54 (inactive)
O=C1O[C@@H](c2ccccc2)[C@@H](c2ccccc2)N2[C@@H](c3ccccc3OCCO)[C@]3(C(=O)Nc4ccc(C#CC5=CCCCC5)cc43)[C@@H](C(=O)O)[C@H]12	0.664	-0.114 (inactive)	0.0563	-0.0391	0.549	1.67	0.659	1.33	-0.241	1.08	1.91	1.19	0.705	0.934	1.14	0.301	-2.32	0.699	1.17	-5.86 (inactive)
[N-]=[N+]=Nc1ccccc1C[C@@]1(C(=O)N2CCOCC2)N=C(c2ccc(OCCCO)cc2)O[C@@H]1c1ccccc1N=[N+]=[N-]	0.873	0.997 (inactive)	0.121	-0.0286	0.467	1.24	0.0649	1.33	-0.338	1.1	2.48	1.19	1.41	0.886	1.42	0.667	2.03	0.0674	1.22	-3.69 (inactive)
C=CCN(C(=O)C1N(c2ccc(CCO)cc2)C(=O)C2C(C(=O)O)C3C=CC21O3)C(C)(C)C (stereo not given)	-1.21	-0.12 (inactive)	-0.549	-0.171	0.971	1.42	-0.262	-1.24	-4.23	-3.08	-1.51	-0.55	-0.612	-1.4	-2.8	-2.13	-0.112	-3.43	-2.09	-0.163 (inactive)
C=C(/C(=C/C[C@@H](OC(=O)c1ccncc1)c1ccc(CO)o1)c1cnc2ccccc2c1)C(C)C	0.485	0.0431 (inactive)	0.0225	-0.132	0.557	0.606	0.367	1.3	1.21	1.17	1.73	0.969	0.462	0.954	1.32	1.07	0.313	0.949	1.4	-4.43 (inactive)
COc1ccc([C@H]2C[C@H]3C(Br)=C[C@]2(OC)C(=O)[C@]32CO2)cc1	0.504	-0.145 (inactive)	-0.0918	-0.161	0.545	-0.332	0.542	-0.72	0.388	0.0428	1.2	0.0022	-0.458	-0.278	0.276	1.2	-1.02	-0.1	-0.06	0.909 (inactive)
O=C(N1CCCCC1)[C@@]1(CCS(=O)(=O)c2ccccc2)N=C(c2ccc(OCCCO)cc2)O[C@H]1c1ccccc1	-0.0092	-0.595 (inactive)	0.0876	-0.0872	0.663	3.28	0.343	1.29	-0.58	0.639	1.9	1.26	0.556	0.328	1.25	-0.0973	0.216	-0.0953	0.0324	-1.32 (inactive)
C#C[C@H](O[Si](C#Cc1ccccc1)(C(C)C)C(C)C)c1ccccc1	0.0778	0.422 (inactive)	-0.293	-0.0743	0.564	0.0271	0.252	0.0094	-0.429	-0.683	0.126	-0.581	-0.515	-0.664	-0.89	-0.487	-1.47	-0.126	-0.242	0.645 (inactive)
CO[C@@H]1COC(=O)[C@H](C)NC(=O)CC=C[C@@H](C)[C@H](NS(=O)(=O)c2ccc(C)cc2)COC(=O)CC=C[C@@H]1C	-0.471	0.237 (inactive)	0.0066	-0.0554	-0.185	0.0657	-0.319	-0.354	-0.0932	-0.809	0.373	0.0643	-0.181	-0.412	-0.268	0.0544	1.43	-0.0101	-0.872	-1.11 (inactive)
Cc1ccc(S[C@]2(C(=O)NCCN3CCOCC3)CC(=O)N(C3Cc4ccccc4C3)[C@@H]2c2ccc(CO)cc2I)cc1	0.545	2.61 (inactive)	-0.0903	0.116	0.576	1.42	0.39	0.458	-2.56	-0.587	0.0031	-0.521	0.355	0.0025	-1.23	-1.41	1.3	-1.21	1.01	-0.83 (inactive)
O=C(CS)NCCCCCNC(=O)[C@H]1C[C@H]2C(=O)N3CCC[C@H]3C(=O)N2[C@H]1c1ccc(O)cc1	-1.54	-0.17 (inactive)	-0.229	-0.0304	0.729	0.0961	1.23	-0.305	0.641	-0.736	0.215	-1.25	-0.384	-0.743	0.927	0.917	1.54	-0.0421	-1.68	-1.75 (inactive)
